We go through 19 molecules from PubChem BioAssay.

Experiment [1] can be described thus: antimalarial activity against Dd2 strain (AID 2302;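 active = growth inhibition above 50% at the single 2 µM test dose, taken to imply half-maximal potency below 2 µM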;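 note: 0% = DMSO untreated growth and 100% = chloroquine plus artemisinin killed control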). Conditions: P. falciparum Dd2 in RBCs, LDH growth readout, 72 h; at 2 µM; stronger effect = higher value.
Experiment [2] can be described thus: human hepatoma cell viability loss – ATP luminescence, cytotoxicity control for P. falciparum antimalarial project, primary screen (AID 2303;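 active = inhibition above 50%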;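 note: 0% = DMSO wells and 100% = digitonin-killed cells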). As to conditions: HepG2 viability, 24-48 h, at 10 µM, stronger effect = higher value.
Experiment [3] deals with L-lactate dehydrogenase (Plasmodium falciparum (isolate CDC / Honduras)) (UniProt Q27743). The experiment in a line: PfLDH activity inhibition – cell lysate, 3D7 strain, counter-screen for P. falciparum growth inhibition project (AID 2304).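 Note: 0% = vehicle and 100% = reference inhibitor.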 Conditions: P. falciparum 3D7 crude extract, LDH APAD/NBT absorbance; at 2 µM; stronger effect = higher value.
Experiment [4] in a line: inhibition of 3D7 malaria parasite growth – strain 3D7 (AID 2306).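 Note: 0% = DMSO wells and 100% = chloroquine plus artemisinin control wells.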 As to conditions: P. falciparum 3D7 erythrocytic growth, LDH absorbance, 72 h; at 2 µM; stronger effect = higher value.
The target of experiment [5] is Calcium-dependent protein kinase 1 (Plasmodium falciparum (isolate 3D7)) (UniProt P62344). The experiment in a line: PfCDPK1 kinase inhibitors, biochemical, TCAMS library (AID 1159585; cut-off not given, nearly all actives have IC50 up to about 0.98 µM;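 note: inhibitors leave more ATP so luminescence rises with inhibition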). Conditions: recombinant PfCDPK1, Kinase-Glo ATP depletion luminescence.
Experiment [6] concerns the target Plasmodium falciparum protein kinase 6 (PK6, PF3D7_1337100) (UniProt Q8IDW1). In words: PfPK6 kinase inhibitors, biochemical, TCAMS library (AID 1159586). Conditions: recombinant PfPK6, Kinase-Glo ATP depletion luminescence.
The target of experiment [7] is Protein kinase 7 (PK7), Plasmodium falciparum 3D7 (PF3D7_0213400) (UniProt Q7YTF7). The experiment in a line: inhibition of Plasmodium PK7 catalytic activity – biochemical, TCAMS antimalarial set, Kinase-Glo luminescence (AID 1159587). Conditions: recombinant PfPK7, Kinase-Glo ATP depletion luminescence.
Experiment [8] addresses Calcium-dependent protein kinase 4 (Plasmodium falciparum (isolate 3D7)) (UniProt Q8IBS5). The experiment in a line: PfCDPK4 kinase inhibitors, biochemical, TCAMS library (AID 1159588; cut-off not given, nearly all actives have IC50 up to about 0.91 µM). Conditions: recombinant PfCDPK4, Kinase-Glo ATP depletion luminescence.

Values without a mark were called inactive. For some assays here: Results with a measured potency or affinity are listed apart. Active and inactive are the calls of the source. Unless noted, the rule behind the calls is not given here.

Sequence of L-lactate dehydrogenase (Plasmodium falciparum (isolate CDC / Honduras)) (Q27743 whole entry, looked up): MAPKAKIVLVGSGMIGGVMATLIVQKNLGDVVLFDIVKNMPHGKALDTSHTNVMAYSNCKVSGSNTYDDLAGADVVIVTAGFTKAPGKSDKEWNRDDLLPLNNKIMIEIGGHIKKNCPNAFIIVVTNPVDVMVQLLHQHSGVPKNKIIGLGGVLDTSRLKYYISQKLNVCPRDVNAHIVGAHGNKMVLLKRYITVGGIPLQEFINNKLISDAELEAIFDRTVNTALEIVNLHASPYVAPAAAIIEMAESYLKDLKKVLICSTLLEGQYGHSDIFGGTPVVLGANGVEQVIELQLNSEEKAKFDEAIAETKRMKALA
Sequence of Calcium-dependent protein kinase 4 (Plasmodium falciparum (isolate 3D7)) (Q8IBS5 whole entry, looked up): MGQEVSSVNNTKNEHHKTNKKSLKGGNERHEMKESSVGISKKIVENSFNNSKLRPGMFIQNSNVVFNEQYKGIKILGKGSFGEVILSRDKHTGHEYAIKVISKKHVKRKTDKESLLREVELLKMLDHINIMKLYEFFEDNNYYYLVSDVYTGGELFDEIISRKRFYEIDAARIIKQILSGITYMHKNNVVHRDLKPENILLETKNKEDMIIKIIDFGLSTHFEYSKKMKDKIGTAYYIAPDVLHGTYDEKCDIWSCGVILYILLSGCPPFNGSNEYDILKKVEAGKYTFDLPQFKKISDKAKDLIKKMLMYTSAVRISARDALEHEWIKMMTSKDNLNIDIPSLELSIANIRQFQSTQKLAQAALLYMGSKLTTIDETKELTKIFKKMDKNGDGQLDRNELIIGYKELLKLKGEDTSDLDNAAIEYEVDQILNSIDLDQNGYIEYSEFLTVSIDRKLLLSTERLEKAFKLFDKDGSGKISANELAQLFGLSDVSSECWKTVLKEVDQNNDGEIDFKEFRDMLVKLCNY
Sequence of Protein kinase 7 (PK7), Plasmodium falciparum 3D7 (PF3D7_0213400) (Q7YTF7 1-343): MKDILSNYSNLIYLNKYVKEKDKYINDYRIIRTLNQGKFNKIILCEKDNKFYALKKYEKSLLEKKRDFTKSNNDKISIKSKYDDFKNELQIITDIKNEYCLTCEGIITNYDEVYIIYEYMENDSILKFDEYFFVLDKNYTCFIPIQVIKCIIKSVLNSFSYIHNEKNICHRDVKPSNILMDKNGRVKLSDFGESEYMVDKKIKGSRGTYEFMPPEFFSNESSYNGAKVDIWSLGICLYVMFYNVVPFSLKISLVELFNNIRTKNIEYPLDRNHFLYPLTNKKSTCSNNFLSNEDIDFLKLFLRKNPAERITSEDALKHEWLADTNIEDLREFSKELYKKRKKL
Sequence of Calcium-dependent protein kinase 1 (Plasmodium falciparum (isolate 3D7)) (P62344 whole entry, looked up): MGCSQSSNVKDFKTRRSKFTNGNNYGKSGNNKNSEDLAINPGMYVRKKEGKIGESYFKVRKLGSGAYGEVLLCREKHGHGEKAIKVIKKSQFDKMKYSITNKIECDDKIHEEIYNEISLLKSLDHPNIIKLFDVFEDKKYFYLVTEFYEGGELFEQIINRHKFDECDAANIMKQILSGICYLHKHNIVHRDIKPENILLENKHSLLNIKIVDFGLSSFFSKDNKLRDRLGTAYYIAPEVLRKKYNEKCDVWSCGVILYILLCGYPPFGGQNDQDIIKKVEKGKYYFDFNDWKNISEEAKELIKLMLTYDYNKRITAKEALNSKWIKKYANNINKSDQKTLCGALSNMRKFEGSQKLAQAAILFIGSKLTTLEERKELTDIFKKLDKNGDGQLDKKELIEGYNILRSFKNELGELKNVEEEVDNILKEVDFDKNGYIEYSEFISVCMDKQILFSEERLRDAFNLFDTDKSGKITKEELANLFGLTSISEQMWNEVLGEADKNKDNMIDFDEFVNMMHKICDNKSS
Sequence of Plasmodium falciparum protein kinase 6 (PK6, PF3D7_1337100) (Q8IDW1 1-305): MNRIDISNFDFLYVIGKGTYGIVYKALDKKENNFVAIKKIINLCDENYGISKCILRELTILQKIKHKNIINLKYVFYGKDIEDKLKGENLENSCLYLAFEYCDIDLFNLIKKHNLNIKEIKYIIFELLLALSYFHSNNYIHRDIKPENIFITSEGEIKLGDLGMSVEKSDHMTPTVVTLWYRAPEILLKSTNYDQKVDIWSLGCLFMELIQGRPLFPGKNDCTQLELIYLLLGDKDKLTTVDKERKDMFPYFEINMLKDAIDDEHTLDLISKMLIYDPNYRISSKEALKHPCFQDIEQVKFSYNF

Turning to `NC(=O)c1cc(-c2ccccc2)cc2c(C3CCC(NCc4ccccc4)C3)c[nH]c12` (configuration not stated), the growth inhibition in experiment [1] is 30%; in experiment [4] it was 95% (active). Besides, the results for the inhibition in experiment [2] and in experiment [3] were 99% (active) and -7%, respectively. For the same molecule, the outcome in experiment [5], in experiment [6], in experiment [7] and in experiment [8] was inactive.
With `CCCc1ccc(S(=O)(=O)NC2CCN(C(=O)Nc3ccc(I)cc3)CC2)cc1`, the figures for the growth inhibition in experiment [1] and in experiment [4] were -8% and 97% (active), respectively. For the same molecule, the inhibition in experiment [2] was 8%; in experiment [3] it was -3%. Besides, the result in experiment [5], in experiment [6], in experiment [7] and in experiment [8] was inactive.
For the molecule `CN1CCN(c2ccnc3ccc(NC(=O)Nc4ccc5c(c4)CCC5=O)cc23)CC1`, the growth inhibition was 67% (active) in experiment [1] and 100% (active) in experiment [4]. In addition, the results for the inhibition in experiment [2] and in experiment [3] were 8% and 0%, respectively. The outcome in experiment [5], in experiment [6], in experiment [7] and in experiment [8] was inactive.
`COc1cccc(CCc2nc3c(N4CCC(Cc5ccccc5)CC4)cccc3n2CC2CNCCO2)c1` (configuration not stated): the values for the growth inhibition in experiment [1] and in experiment [4] were 96% (active) and 94% (active), respectively. In addition, the inhibition in experiment [2] and in experiment [3] was 4% each time. Further, the outcome in experiment [5], in experiment [6], in experiment [7] and in experiment [8] was inactive.
As to `Cc1cc(F)ccc1-c1nc(NCCCNCCc2ccccc2)nc2c1ccc(=O)n2-c1c(F)cccc1F`, the growth inhibition in experiment [1] and in experiment [4] was 100% (active) in each case. For the same molecule, the inhibition is 36% in experiment [2] and -6% in experiment [3]. For the same molecule, the outcome in experiment [5], in experiment [6], in experiment [7] and in experiment [8] was inactive.
Regarding `NC(=NCc1ccc(O)cc1)Nc1nc(-c2ccc(OCCCn3ccnc3)cc2)cs1`, the growth inhibition in experiment [1] was 89% (active); in experiment [4] it was 102% (active). Further, the inhibition in experiment [2] was 13%; in experiment [3], 2%. Further, the outcome in experiment [5], in experiment [6], in experiment [7] and in experiment [8] was inactive.
For the molecule `Cn1c(Nc2cc(C(C)(C)C)on2)nc2cc(Nc3ccnc(Nc4ccc(CS(C)(=O)=O)cc4)n3)ccc21`, the growth inhibition in experiment [1] is 68% (active); in experiment [4], 101% (active). In addition, the inhibition is 37% in experiment [2] and -1% in experiment [3]. In addition, the result in experiment [5], in experiment [6], in experiment [7] and in experiment [8] was inactive.
As to `O=C(NCCCCN1CCC(c2ccc3c(c2OCc2ccncc2)CCCC3)CC1)c1ccc(NC(=O)c2ccc(Cl)cc2)cc1`, the growth inhibition was 99% (active) in experiment [1] and 100% (active) in experiment [4]. The results for the inhibition in experiment [2] and in experiment [3] were 62% (active) and -4%, respectively. Also, the result in experiment [5], in experiment [6], in experiment [7] and in experiment [8] was inactive.
As for `Cc1onc(-c2c(F)cccc2Cl)c1C(=O)Nc1ccccc1I`, the growth inhibition in experiment [1] was 52% (active); in experiment [4] it was 99% (active). The inhibition in experiment [2] was -8%; in experiment [3], -4%. In addition, the outcome in experiment [5], in experiment [6], in experiment [7] and in experiment [8] was inactive.
For the molecule `Cc1cccc(-c2ccc3c(c2)CC(NCc2cccc(-n4ccnc4)c2)C3)c1` (configuration not stated), the growth inhibition in experiment [1] was 49%; in experiment [4], 101% (active). The inhibition in experiment [2] was 11%; in experiment [3], 0%. Moreover, the outcome in experiment [5], in experiment [6], in experiment [7] and in experiment [8] was inactive.
`O=C(Nc1cccc(CN2CCCN(Cc3ccc4c(c3)OCO4)CC2)c1)c1ccc(Cl)c(Cl)c1`: the values for the growth inhibition in experiment [1] and in experiment [4] were 10% and 92% (active), respectively. Further, the inhibition in experiment [2] was 34%; in experiment [3], -2%. The outcome in experiment [5], in experiment [6], in experiment [7] and in experiment [8] was inactive.
As to `CCn1cnc2c(N3CCCC3=O)cc(C(=O)N[C@@H](Cc3ccccc3)[C@H](O)CNC3CCCCC3)cc21`, the growth inhibition in experiment [1] was 94% (active); in experiment [4], 98% (active). For the same molecule, the inhibition in experiment [2] was -2%; in experiment [3] it was -5%. For the same molecule, the result in experiment [5], in experiment [6], in experiment [7] and in experiment [8] was inactive.
For the molecule `CN(C)c1ccc(C2c3nc[nH]c3CCN2C(=O)Nc2cccc([N+](=O)[O-])c2)cc1` (configuration not stated), the figures for the growth inhibition in experiment [1] and in experiment [4] were 15% and 98% (active), respectively. For the same molecule, the inhibition in experiment [2] is -5%; in experiment [3] it was 1%. Moreover, the outcome in experiment [5], in experiment [6], in experiment [7] and in experiment [8] was inactive.
Regarding `Cc1cccn2c(=O)c3cc(C(=O)NCCN4CCOCC4)c(=N)n(CCc4ccccc4)c3nc12`, the growth inhibition was 85% (active) in experiment [1] and 100% (active) in experiment [4]. The inhibition in experiment [2] is 13%; in experiment [3], 1%. Also, the outcome in experiment [5], in experiment [6], in experiment [7] and in experiment [8] was inactive.
In the case of `NC(N)=NCCCN(Cc1ccccc1)c1ccccc1`, the values for the growth inhibition in experiment [1] and in experiment [4] were 97% (active) and 100% (active), respectively. Also, the inhibition in experiment [2] was -13%; in experiment [3], -3%. In addition, the outcome in experiment [5], in experiment [6], in experiment [7] and in experiment [8] was inactive.
For the molecule `COc1ccc2nc(-c3ccccc3)cc(NN=Cc3ccc([N+](=O)[O-])o3)c2c1`, the growth inhibition is 99% (active) in experiment [1] and 100% (active) in experiment [4]. Moreover, the inhibition in experiment [2] is 90% (active); in experiment [3], -7%. Besides, the result in experiment [5], in experiment [6], in experiment [7] and in experiment [8] was inactive.
Take `O=C(Nc1ccccc1)N(Cc1ccc(-c2cccc(CNC3CCCC3)c2)cc1)C1CCN(Cc2ccccc2)CC1`: the growth inhibition in experiment [1] is 67% (active); in experiment [4] it was 101% (active). Also, the inhibition was 43% in experiment [2] and 1% in experiment [3]. Moreover, the outcome in experiment [5], in experiment [6], in experiment [7] and in experiment [8] was inactive.
For `CN(C)CCCNCCS(=O)(=O)c1cccc(Nc2ccc(-c3cccc(N(C)C)c3)cn2)c1`, the growth inhibition in experiment [1] is -3%; in experiment [4] it was 98% (active). Besides, the inhibition in experiment [2] was 19%; in experiment [3], -2%. Also, the outcome in experiment [5], in experiment [6], in experiment [7] and in experiment [8] was inactive.
As for `C[C@H]1CN(Cc2cccc(-c3cc(CNC(=O)c4cccc(CC5CCN(C)CC5)c4)ccc3F)c2)CCN1C`, the growth inhibition in experiment [1] is 99% (active); in experiment [4], 101% (active). Also, the inhibition in experiment [2] is 42%; in experiment [3], 2%. The outcome in experiment [5], in experiment [6], in experiment [7] and in experiment [8] was inactive.
